# Measured values from the supplement of paper PMC11417369.
# ± gives the standard deviation of the averaged measurements. Whole data set: some 25,000 sequences, median “ln(normalized median fluorescence intensity)” near 7.9, cut for the highest 2% near 11. Many of the other results were omitted from the sample, so the highest values are more common in it than they were.
# Test system: PfAP2-I AP2 domain 3 (GST-tagged)
# Assay: gcPBM binding intensity (ln(normalized median fluorescence intensity)); higher = stronger DNA binding
# Summary of the method: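 Alexa488 anti-GST antibody, scanned at 488 nm, detected GST-tagged P. falciparum DNA-binding domains that had been expressed in E. coli and incubated for 1 h on an Agilent 4 × 180k array. The array carried primer-extended double-stranded 36-bp intergenic genomic probes and negative controls. Binding intensity is the highest Masliner-normalised natural-log median intensity across replicate spots of either orientation of each probe.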
row,Sequence,gcPBM binding intensity (ln)
1,ATATCGTGTGCATTAACACACATTTATTTGAATAAA [CACACA_site7162],10.9 ± 0.5
2,AAGAAAGACATTACGTGTACCAAACAACCTACCAAC [XGTACX_site4219],8.22 ± 0.25
3,TATATATATATATTCACACATAAAAATAAAATAAAA [CACACA_site4774],9.2 ± 0.13
4,TCATTTTAATTAAAAGTGCAAAAAATAATATAACTA [GTGCAC_site9968],9.9 ± 0.18
5,TTATAATACCTACAAAGTACAAACTTAAATATGAAC [XGTACX_site5684],7.68 ± 0.39
6,AAAAATTAACAAAAGGTGCAATTTATTTATTAACGG,10.3 ± 0.5
7,TTCTTTATATACAAACCAAAATATTATGTATAATAA [CACACA_negctrl_site15],7.62 ± 0.33
8,ATTCACAAATATATGGTGCATAATATATATATATAT [GTGCAC_site9674],11.31 ± 0.078
9,ATATAATATAACAATACGCACACGTATACAAAAAAA [CACACA_site3151],8.36 ± 0.41
10,AAAATCAAGTAGTATAAAGTAAGTATCATAAAAATA [CACACA_negctrl_site1554],7.63 ± 0.59
11,TTAGAAAAATTATATATACACACTTATATTTATATA [CACACA_site2821],7.28 ± 0.4
12,TTATCATTTGCCATTGTGCACTTATATGCTCACATT,10.97 ± 0.028
13,TTTTAGCTATTTTAATATAATGAAGCAAAAAATAAA [TGCATGCA_negctrl_site576],7.82 ± 0.085
14,GAAAGAAAATATTAAGTGCATATTTTAATGATACAA [GTGCAC_site9712],9.02 ± 0.2
15,GAATAAATTAAAAACGCATGTATCATTACTACATAA [TGCATGCA_site111],7.36 ± 0.48
16,TATGTATTTTTATGCACACATGCGTGGCTTATATAA [CACACA_site387],10.9 ± 0.13
17,CAATATTATAGATATACACACATAATGTGTAAAAAC [CACACA_site6631],7.87 ± 0.79
18,GAACTTTACAACCCAACACACAAAAAAGAAAAGAAA [CACACA_site1717],7.87 ± 0.46
19,CACTAAATAAGGAAAGTGCATAAAATAAAGGTTATA [GTGCAC_site9793],10.4 ± 0.26
20,AGTAATAGTTTGTGCACACTCAAGTATATCATAGAT [CACACA_site6082],11 ± 0.23
21,GTTTTATAAAAAGGCGCACACATATACATAAATATA [CACACA_site1864],8.47 ± 0.37
22,TTAATATAGGGAAAAAAAAGAAAATCGAAAATGTGT [CACACA_negctrl_site834],8 ± 0.75

row,Sequence,gcPBM binding intensity (ln)
1,TTTTCATATTATAGTGCACACAAAAATATATATATG [CACACA_site8929],11.5 ± 0.47
2,GTAGGCATTAAAAAATGTACAAAATATTATGAATTG [XGTACX_site1615],7.65 ± 0.55
3,TTTTTTATTCATGTAACACACATTTAATTATGAATT [CACACA_site2706],7.98 ± 0.58
4,ATATTTTATTATATAGGTACACATAATTTCATGTAA [XGTACX_site415],7.83 ± 0.52
5,GTATATAATATTAGTGCACACACAAAAATGTACTAA [CACACA_site8112],11.4 ± 0.55
6,ATATAATATTAGTGCACACACAAAAATGTACTAAAC [CACACA_site632],11.3 ± 0.54
7,ATAAAATATATATGCACACACATATATATTTCATAC [CACACA_site3547],9.5 ± 0.14
8,ATTGTCAAAACACGCACACACATATACATAATAACA [CACACA_site1742],8.2 ± 0.37
9,GTTGAAAAAAAAAATGCACACGCATACATATAATAT [CACACA_site8117],8.71 ± 0.29
10,CTCATAGTTGGGTGCACACAAAAAATTAAAAAAATA [CACACA_site3032],11.1 ± 0.81
11,ATATATATATATATATGTACATATTGTATTAATTAT [XGTACX_site1919],9.31 ± 0.11
12,TTTATATTTATGTAGGTGCATTTGTTTACAACATAT [GTGCAC_site9511],10.8 ± 0.71
13,CCTTTTTCTACTTTCTCACACATATTAAGAATTATA [CACACA_site5621],8.29 ± 0.51
14,ATATAGAAAATGCATACACACTTTATAAATATATTT [CACACA_site6553],7.92 ± 0.53
15,TTGTTTGATATCTTTGTCACGAAAAAAATATATATA [GTGCAC_negctrl_site54],7.83 ± 0.64
16,ACAGAATATTTAATTCAACACACATACATATTTATT [CACACA_site8734],7.61 ± 0.52
17,TATATTATTTATTTTTGTACATATTATGAATGAATA [XGTACX_site3971],7.73 ± 0.33
18,AGTACATTTTTTTTAATAGGAAAAAAAATATTTATT [TGCATGCA_negctrl_site575],7.66 ± 0.57
19,CAAAATATTTTTATAACACACATATATATAATGTGC [CACACA_site4767],7.8 ± 0.52
20,ATATAAATATAGTGTGCACACACATAATATATATAT [CACACA_site8713],9.49 ± 0.11
21,TAATTAAATATTTCAGTGCATTATTTTATGATCCAT [GTGCAC_site9456],11.2 ± 0.76
22,ACCATATAATTTTTTTGTACATAATGATTTTTTTTT [XGTACX_site1104],7.99 ± 0.45

row,Sequence,gcPBM binding intensity (ln)
1,ATATATTACAAATGGAGTACTAAAAATATTCTATAT [XGTACX_site6669],8.02 ± 0.38
2,ACACATAATATAAAGGTGCTATATTGTATTCATTTT [GTGCAC_site9457],10.1 ± 0.2
3,AAAAAAAATAAAAATATATATATATATATATAAATA [GTGCAC_negctrl_site676],7.82 ± 0.53
4,ATATATATTTTTAATTGTACAGAATTAAAAATATTG [XGTACX_site1967],7.64 ± 0.45
5,AAATAATTTATATGTAGTACATGTTGTAGATAATTT [XGTACX_site1031],8.16 ± 0.28
6,TGTTTTATTTAGAAGGTGCACATTAATATTAAATAA,11.3 ± 0.45
7,TATGGATAAATAAATACACACATAAATTTAAATATA [CACACA_site1282],7.57 ± 0.61
8,AAAAAATTAAAAATCACACATAAATATATATAAAAA [CACACA_site4192],7.53 ± 0.67
9,ACAAAAATAAGCAAATGTACATATGTATAATATATT [XGTACX_site2492],7.77 ± 0.58
10,TCAGATCCATAGAAGGTGCAAATAACAAAAATACAA [GTGCAC_site9610],11 ± 0.43
11,ATATGTGTGTGTATTTGTACCCAATTTTTATATATA [XGTACX_site4948],8.29 ± 0.43
12,TTATGTTCTTTAAAACCACACACCCCCCAACCCCCC [CACACA_site8742],10.9 ± 0.44
13,AAAACACAATTTATTACACACATATATTATAGATTA [CACACA_site6780],7.61 ± 0.68
14,TTATATATATATATATATATATATATATATATAAAT [GTGCAC_negctrl_site126],8.41 ± 0.23
15,TATAAATATTTATGTACACACATATACATGTTGAAT [CACACA_site5684],7.95 ± 0.43
16,CACATACACATACAAACACACATTATGTATATATAT [CACACA_site1599],8.16 ± 0.84
17,TTTTTTTTCATTTTATGTACACATAATTTAATATAT [XGTACX_site5768],8.16 ± 0.45
18,AAATTACCCATCCATACACACATATTTTTTTTAATT [CACACA_site2189],7.96 ± 0.64
19,TAATAATTTTATAAAGTGCATAAAAATAAAAATTTT,10.6 ± 0.36
20,TTTTATGTTCTTAATGCACACTTATAAGTATCTTAT [CACACA_site4895],11.4 ± 0.72
21,ATCCTGAACAGAATATGTATAAACAGAAGGAAACAA [CACACA_negctrl_site1805],7.92 ± 0.54
